Screen size: about 5,500 compounds; about 2,000 (36%) were called active. Not shown: some 18% with an inconclusive outcome. Rule as the data show it: active = normalized growth mostly below about 0.91 (no sharp cut-off); inconclusive = no clear call, values can overlap the other calls; inactive = mostly above about 0.92. The list shows a part of the results.
Assay: chemical genetic growth profiling, strain panel (AID 1159580);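 also: tested at 20 µM; growth read once vehicle control cultures reached saturation at 30 °C; 1 = growth at the plate median or of vehicle wells; lower values mean less growth of the strain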
Settings: growth OD

Measured: normalized growth

Cn1c(=O)c2c(ncn2CCCl)n(C)c1=O
inactive: S. cerevisiae deletion strains, locus YAL013W, strain DEP1, stronger effect = lower value 1 | S. cerevisiae deletion strains, locus YBR021W, strain FUR4, stronger effect = lower value 0.995 | S. cerevisiae deletion strains, locus YBR229C, strain ROT2, stronger effect = lower value 0.997 | S. cerevisiae deletion strains, locus YCL029C, strain bik1, stronger effect = lower value 1.03 | S. cerevisiae deletion strains, locus YDL035C, strain GPR1, stronger effect = lower value 1 | S. cerevisiae deletion strains, locus YDL074C, strain BRE1, stronger effect = lower value 0.999 | S. cerevisiae deletion strains, locus YDL101C, strain DUN1, stronger effect = lower value 1.01 | S. cerevisiae deletion strains, locus YDL134C, strain PPH21, stronger effect = lower value 1 | S. cerevisiae deletion strains, locus YDL185W, strain tfp1, stronger effect = lower value 1.01 | S. cerevisiae deletion strains, locus YDL192W, strain arf1, stronger effect = lower value 1.02 | S. cerevisiae deletion strains, locus YDR101C, strain arx1, stronger effect = lower value 0.995 | S. cerevisiae deletion strains, locus YDR150W, strain NUM1, stronger effect = lower value 0.998 | S. cerevisiae deletion strains, locus YDR162C, strain NBP2, stronger effect = lower value 1 | S. cerevisiae deletion strains, locus YDR318W, strain mcm21, stronger effect = lower value 1.02 | S. cerevisiae deletion strains, locus YDR388W, stronger effect = lower value 1.01 | S. cerevisiae deletion strains, locus YDR502C, strain sam2, stronger effect = lower value 1.02 | S. cerevisiae deletion strains, locus YEL061C, strain CIN8, stronger effect = lower value 0.998 | S. cerevisiae deletion strains, locus YER110C, stronger effect = lower value 1.02 | S. cerevisiae deletion strains, locus YER155C, strain BEM2, stronger effect = lower value 0.997 | S. cerevisiae deletion strains, locus YER167W, strain BCK2, stronger effect = lower value 1.01 | S. cerevisiae deletion strains, locus YGL078C, strain dbp3, stronger effect = lower value 1.02 | S. cerevisiae deletion strains, locus YGL086W, strain mad1, stronger effect = lower value 1.01 | S. cerevisiae deletion strains, locus YGL248W, strain PDE1, stronger effect = lower value 1 | S. cerevisiae deletion strains, locus YGR078C, strain PAC10, stronger effect = lower value 0.975 | S. cerevisiae deletion strains, locus YGR135W, strain pre9, stronger effect = lower value 0.995 | S. cerevisiae deletion strains, locus YGR229C, strain SMI1, stronger effect = lower value 0.987 | S. cerevisiae deletion strains, locus YGR252W, strain gcn5, stronger effect = lower value 1.03 | S. cerevisiae deletion strains, locus YHR030C, strain SLT2, stronger effect = lower value 1 | S. cerevisiae deletion strains, locus YHR079C, strain IRE1 (second series), stronger effect = lower value 1.02 | S. cerevisiae deletion strains, locus YHR094C, strain hxt1, stronger effect = lower value 1.01 | S. cerevisiae deletion strains, locus YHR129C, strain ARP1, stronger effect = lower value 1 | S. cerevisiae deletion strains, locus YHR200W, strain rpn10, stronger effect = lower value 1.03 | S. cerevisiae deletion strains, locus YIL066C, strain RNR3, stronger effect = lower value 1.02 | S. cerevisiae deletion strains, locus YIL073C, strain SPO22, stronger effect = lower value 1.08 | S. cerevisiae deletion strains, locus YIL125W, strain kgd1, stronger effect = lower value 1.02 | S. cerevisiae deletion strains, locus YIR030C, strain dcg1, stronger effect = lower value 1.03 | S. cerevisiae deletion strains, locus YJL095W, strain BCK1, stronger effect = lower value 0.992 | S. cerevisiae deletion strains, locus YJL134W, strain LCB3, stronger effect = lower value 1.01 | S. cerevisiae deletion strains, locus YJL168C, strain set2, stronger effect = lower value 1.02 | S. cerevisiae deletion strains, locus YJL187C, strain SWE1 (second series), stronger effect = lower value 1 | S. cerevisiae deletion strains, locus YJR043C, strain POL32, stronger effect = lower value 0.998 | S. cerevisiae deletion strains, locus YJR075W, strain HOC1, stronger effect = lower value 0.987 | S. cerevisiae deletion strains, locus YKL009W, strain mrt4, stronger effect = lower value 1.03 | S. cerevisiae deletion strains, locus YKL068W, stronger effect = lower value 1.02 | S. cerevisiae deletion strains, locus YKL085W, strain MDH1 (second series), stronger effect = lower value 1.01 | S. cerevisiae deletion strains, locus YKL085W, strain MDH1, stronger effect = lower value 1.01 | S. cerevisiae deletion strains, locus YKL190W, strain CNB1, stronger effect = lower value 1 | S. cerevisiae deletion strains, locus YKR001C, strain vps1, stronger effect = lower value 1.01 | S. cerevisiae deletion strains, locus YLR039C, strain RIC1, stronger effect = lower value 1.04 | S. cerevisiae deletion strains, locus YLR058C, strain SHM2, stronger effect = lower value 1.01 | S. cerevisiae deletion strains, locus YLR102C, strain apc9, stronger effect = lower value 1.03 | S. cerevisiae deletion strains, locus YLR262C, strain YPT6, stronger effect = lower value 1.05 | S. cerevisiae deletion strains, locus YLR268W, strain sec22, stronger effect = lower value 0.994 | S. cerevisiae deletion strains, locus YLR330W, strain CHS5, stronger effect = lower value 1.01 | S. cerevisiae deletion strains, locus YLR342W, strain FKS1 (second series), stronger effect = lower value 1.01 | S. cerevisiae deletion strains, locus YLR371W, strain rom2, stronger effect = lower value 1.03 | S. cerevisiae deletion strains, locus YLR418C, strain cdc73, stronger effect = lower value 0.992 | S. cerevisiae deletion strains, locus YML016C, strain PPZ1, stronger effect = lower value 1 | S. cerevisiae deletion strains, locus YML032C, strain rad52, stronger effect = lower value 1.03 | S. cerevisiae deletion strains, locus YML124C, strain tub3, stronger effect = lower value 1.02 | S. cerevisiae deletion strains, locus YMR078C, strain ctf18, stronger effect = lower value 1.02 | S. cerevisiae deletion strains, locus YMR223W, strain ubp8, stronger effect = lower value 1.04 | S. cerevisiae deletion strains, locus YMR263W, strain SAP30, stronger effect = lower value 0.995 | S. cerevisiae deletion strains, locus YMR307W, strain GAS1, stronger effect = lower value 0.996 | S. cerevisiae deletion strains, locus YNL067W, strain RPL9B, stronger effect = lower value 1.01 | S. cerevisiae deletion strains, locus YNL128W, strain TEP1, stronger effect = lower value 0.999 | S. cerevisiae deletion strains, locus YNL153C, strain GIM3, stronger effect = lower value 0.988 | S. cerevisiae deletion strains, locus YNL233W, strain BNI4, stronger effect = lower value 0.994 | S. cerevisiae deletion strains, locus YNL250W, strain rad50, stronger effect = lower value 1.04 | S. cerevisiae deletion strains, locus YNL271C, strain bni1, stronger effect = lower value 1.02 | S. cerevisiae deletion strains, locus YNL298W, strain CLA4, stronger effect = lower value 1.03 | S. cerevisiae deletion strains, locus YNL307C, strain MCK1, stronger effect = lower value 1.03 | S. cerevisiae deletion strains, locus YNL322C, strain KRE1, stronger effect = lower value 1 | S. cerevisiae deletion strains, locus YNR052C, strain pop2, stronger effect = lower value 1.04 | S. cerevisiae deletion strains, locus YOL006C, strain TOP1, stronger effect = lower value 1.03 | S. cerevisiae deletion strains, locus YOL012C, strain htz1 0.951 | S. cerevisiae deletion strains, locus YOL147C, strain pex11, stronger effect = lower value 1.01 | S. cerevisiae deletion strains, locus YOR061W, strain CKA2, stronger effect = lower value 1.01 | S. cerevisiae deletion strains, locus YOR069W, strain VPS5, stronger effect = lower value 1 | S. cerevisiae deletion strains, locus YOR136W, strain idh2, stronger effect = lower value 1.02 | S. cerevisiae deletion strains, locus YOR144C, strain elg1, stronger effect = lower value 1.01 | S. cerevisiae deletion strains, locus YOR184W, strain ser1, stronger effect = lower value 1.03 | S. cerevisiae deletion strains, locus YOR316C, strain cot1, stronger effect = lower value 1.02 | S. cerevisiae deletion strains, locus YPL055C, strain LGE1, stronger effect = lower value 0.999 | S. cerevisiae deletion strains, locus YPL241C, strain CIN2, stronger effect = lower value 1 | S. cerevisiae deletion strains, locus YPR119W, strain clb2, stronger effect = lower value 1.01 | S. cerevisiae deletion strains, locus YPR141C, strain kar3, stronger effect = lower value 1.02 | S. cerevisiae deletion strains, locus YPR163C, strain tif3, stronger effect = lower value 1.01 | S. cerevisiae deletion strains, locus YPR167C, strain met16, stronger effect = lower value 1.02 | S. cerevisiae deletion strains, strain wtn01, stronger effect = lower value 0.997 | S. cerevisiae strains, strain wild type, stronger effect = lower value 1
